# LmPK inh: LmPK (Leishmania mexicana) enzyme inhibition. Q27686. purified LmPK, Kinase-Glo ATP luminescence, 1 h. Potency, µM (doses to about 57.5 µM), for the others: at the top dose activity change, negative = inhibition, usual class: inhibitors. 290,000 compounds, 0.37% hits; also: potency is read from the fitted curve at half-maximal effect; % is scaled to controls: 0 for no effect and ±100 for the full control effect
#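 qHTS format; LmPK 0.1 nM; substrates PEP 0.5 mM and ADP 0.1 mM. One-hour room-temperature incubation, then coupled luciferase luminescence; 0.5 nM enzyme wells mark activation.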
# Giardia FBPA inh: inhibitors of Giardia lamblia fructose-1,6-bisphosphate aldolase; A8B2U2; purified Giardia FBPA; Potency, µM (top dose mostly 59.6 µM), without a hit: at the highest dose activity, negative = inhibition, hits mostly inhibitors; 290,000 compounds, 0.71% hits; also: potency is read from the fitted curve at half-maximal effect; % is scaled to controls: 0 for no effect and ±100 for the full control effect; nearly all actives have a fitted effect of over 55% in size
# Target sequence (A8B2U2 whole entry, looked up): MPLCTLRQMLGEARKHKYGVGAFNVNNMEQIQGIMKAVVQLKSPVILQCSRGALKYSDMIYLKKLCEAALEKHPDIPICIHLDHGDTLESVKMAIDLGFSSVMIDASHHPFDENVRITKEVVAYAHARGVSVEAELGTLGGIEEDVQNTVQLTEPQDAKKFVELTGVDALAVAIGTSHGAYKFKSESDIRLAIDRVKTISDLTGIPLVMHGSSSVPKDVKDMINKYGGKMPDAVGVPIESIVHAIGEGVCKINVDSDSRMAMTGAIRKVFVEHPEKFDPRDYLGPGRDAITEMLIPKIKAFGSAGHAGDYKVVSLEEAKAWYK
#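 Giardia FBPA (40 nM reagent) was preincubated 10 min at RT with compound (up to 57.5 uM final), then substrate plus GAPDH/TPI/NAD/arsenate coupling system with diaphorase/resazurin was added; resorufin fluorescence (525/598 nm) was read after 20 min.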
# TbPYK inhibitor: T. brucei pyruvate kinase inhibition | Potency, µM (doses to about 76.8 µM), inactives show at the highest dose activity, negative = inhibition, actives largely listed as inhibitors | TbPYK enzyme, Kinase-Glo Plus ATP luminescence, 45 min | 410,000 compounds, 0.12% hits | Q57TT1; also: potency is read from the fitted curve at half-maximal effect; % is scaled to controls: 0 for no effect and ±100 for the full control effect; nearly all actives have a fitted effect of over 50% in size
#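 Glycolytic pyruvate kinase of T. brucei was incubated with substrate, test compound and 130 uM ADP for 45 minutes at room temperature. Luminescent Kinase-Glo Plus signal was measured after 10 minutes.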
# CHX counter: counter-screen hit for Shiga toxin inhibitors, cycloheximide | 300,000 compounds, 12% hits | max response, % | cell reporter, cycloheximide protein synthesis inhibition counterscreen; in the data active = max response mostly above about 13%, no sharp cut-off; inactive = mostly below about 14%; also: read at 38.3 µM for the half of the compounds with a filed dose; 0% is about no effect
# Shiga toxin inh: Shiga toxin inhibition. inhibition, % at 38.7 µM. 290,000 compounds, 9.2% hits. Vero cells, Shiga toxin protein synthesis inhibition reporter; in the data active = inhibition mostly above about 28%, no sharp cut-off; inactive = mostly below about 43%; also: 0% is about no effect
# Sm TGR inh: inhibitors of Schistosoma mansoni thioredoxin glutathione reductase; purified TGR, DTNB reduction, TNB absorbance 405 nm; Potency, µM (titrated, usually from 114 µM), for inactives: at the top dose activity change, negative = inhibition, most hits filed as inhibitors; 360,000 compounds, 3% hits; AID 485364; also: potency is read from the fitted curve at half-maximal effect; % is scaled to controls: 0 for no effect and ±100 for the full control effect; nearly all actives have a fitted effect of over 60% in size
#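 First, TGR (20 nM dispensed) and NADPH were mixed with compound. Second, a 15 min room-temperature incubation followed. Third, further NADPH and then DTNB were added to start the reaction. Finally, TNB absorbance was monitored kinetically.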
# An asterisk follows results filed as active; u = inconclusive; x = no result given; + = active, no number; [ ] = another dose, or the depositor's remark. The sample as a whole holds a higher share of hits than the screen did. Unless noted, calls follow the shape of the dose curve; as a rule, active = well fitted curve in the direction sought with a large enough effect; inconclusive = small, poorly fitted or top-dose-only effect, or another doubt; inactive = no such curve, though single readings can be large; an effect the other way counts as inactive or inconclusive.
SMILES,LmPK inh,Giardia FBPA inh,TbPYK inhibitor,CHX counter,Shiga toxin inh,Sm TGR inh
O=C(Nc1ccc(Br)cc1)c1cccc(C(=O)Nc2ccc(Br)cc2)c1,x,x,-1%,x,x,-5%
Cn1c(SCc2nc3ccccc3n2CCO)nc2ccccc21,0%,-11%,11%,-5,-11,-14%
Cc1ccc(-n2nc3ccc(N)cc3n2)cc1C,-9%,-19%,-4%,44*,x,0%
O=C(c1ccccc1F)N(Cc1ccc(F)cc1)C1CCS(=O)(=O)C1 (stereo not drawn),0%,12%,-9%,1,2,16%
COc1cc2oc(-c3ccc(O)cc3)cc(=O)c2c(OC)c1O,-7%,1%,-25%,7,28,4%
COc1ccc(C(=O)NNC(=S)NC(=O)/C=C/c2cccs2)cc1,25µM*,1%,-10%,37*,111*,9%
Cn1c(=O)c2[nH]c(N=NNc3ccccc3F)nc2n(C)c1=O,-7%,u,5%,10,34,40µM*
CCOc1cc(C2C(C(=O)Nc3ccccc3)=C(C)Nc3ncnn32)cc(Br)c1O (stereo not drawn),x,x,-13%,x,x,45µM*
Cc1ccc(-n2nnnc2CNC(=O)c2ccccc2F)cc1C,x,x,1%,x,x,3%
COc1ccc(CCCc2nnc(SCC(=O)Nc3ccc(F)cc3)o2)cc1C,x,x,-4%,x,x,-2%
CN(C)CCN(C(=O)c1ccc2c(c1)OCCO2)c1nc2ccc(Cl)cc2s1,6%[11.5 µM],-4%,-9%,27*,36,6%
COc1cc2c(cc1OC)n(CC(=O)c1cc(C)ccc1C)c(=O)n1nc(CCn3nc(C)cc3C)nc21,x,x,5%,x,x,-3%
N=c1oc2cc(O)ccc2cc1C(=O)Nc1nc2ccccc2s1,-13%,-1%,0%,64*,32,-18%
CCc1ccc(CNC(=O)C2CCCN(S(=O)(=O)c3ccc4c(ccn4C)c3)C2)cc1 (stereo not drawn),x,x,0%,x,x,0%
CC(=O)Nc1ccc(S(=O)(=O)NC2=C(N3CCN(Cc4ccccc4)CC3)C(=O)c3ccccc3C2=O)cc1,-20%,u,-9%,10,19,-6%
CSc1ccc(/C=N/n2nnnc2N)cc1,0%,4%,8%,27*,24,1%
COc1ccc(Nc2cc(Nc3ccc(OC)cc3)ncn2)cc1,0%,7%,-3%,7,-4,-8%
Cc1cc(NC(=O)C(C)SCC(=O)N(C)Cc2ccccc2F)no1 (stereo not drawn),x,x,-16%,x,x,-17%
Fc1ccc(C2=CC(c3ccco3)n3nnnc3N2)cc1 (stereo not drawn),5%,0%,-5%,39*,47*,-4%
Cn1c(/C=C/c2ccccc2)nc2ccccc2c1=O,-2%,10%,-14%,28*,57*,-18%
O=c1cc(CCl)nc2sc3ccccc3n12,-3%,3%,6%,12,24,40µM*
O=c1ccc2ccc(O)c(O)c2o1,x,10µM*,x,x,x,x
Clc1ccc(/C=N/Nc2ccccn2)cc1,7%,-16%,-1%,53*,108*,7%
C=CCNc1nc2cc(-c3ccccc3C)sc2c(=O)n1C,x,x,0%,x,x,x
O=C(O)Cn1cc(/C=C2\C(=O)NC(=O)N(c3ccc(Cl)cc3)C2=O)c2ccccc21,7%,3%,-4%,-3,-5,-26%
SMILES,LmPK inh,Giardia FBPA inh,TbPYK inhibitor,CHX counter,Shiga toxin inh,Sm TGR inh
CN(c1ncccc1CNc1nc(Nc2ccc3c(c2)CC(=O)N3)ncc1C(F)(F)F)S(C)(=O)=O,x,x,1%,x,x,x
CCOC(=O)C(NC(=O)CC)(Nc1sc(C)c(CC)c1C#N)C(F)(F)F (stereo not drawn),1%,0%,1%,-3,12,50µM*
O=C(CSc1nnnn1-c1ccc2c(c1)OCCO2)N1CCc2ccccc21,-2%,-2%,1%,-7,-10,3%
COc1ccc2c(c1)OC1(O)COc3cc(OC)c(OC)cc3C1=C2 (stereo not drawn),x,-10%,x,x,x,x
O=C(CSc1ncnc2sc3c(c12)CCCC3)c1ccco1,3%,6%,-19%,68*,156*,-24%
COc1ccc(NC(=O)Nc2ccc3c(c2)OCO3)c(C)c1,-5%,x,1%,66*,82*,-7%
Cn1c(N)c(C(=O)CSc2nnnn2-c2ccccc2)c(=O)n(C)c1=O,5%,1%,8%,-2,15,4%
CC1CCN(c2nc3ccc(C(=O)N4CCN(Cc5ccc6c(c5)OCO6)CC4)cc3s2)CC1,7%,-3%,1%,136*,+,2%
N#C/C(=C\c1cccc(O)c1)C(=O)Nc1ccc2c(c1)OCCO2,0%,-2%,-5%,60*,83*,-7%
O=C(NCCC(=O)N1CCCCC1)c1ccc(Br)cc1,2%,x,-5%,56*,88*,-20%
Cc1ccc(CCNC(=O)c2cnc3c(C)cccn3c2=O)cc1,x,x,-2%,x,x,0%
CC(=O)c1ccc(N2CCN(S(=O)(=O)c3ccc4c(c3)CC(C)N4C(=O)C3CCC3)CC2)cc1 (stereo not drawn),x,x,9%,x,x,1%
O=C(NCCc1ccccc1)C(=O)c1cn(CC(=O)N2CCCC2)c2ccccc12,0%,x,-10%,19*,6,-3%
Cc1ccc(/C=C/C(=O)Nc2ncc(C)s2)o1,0%,u,u,47*,69*,25µM*
Cc1nc(NCCc2ccccc2)sc1C(=O)O,-2%,-2%,-2%,21,41*,6%
CCc1ccc2cc3c(cc2n1)C(=O)c1ccccc1-3,x,x,-2%,x,x,x
COc1ccc(F)cc1S(=O)(=O)NCC(c1ccco1)S(=O)(=O)c1ccc(F)cc1 (stereo not drawn),x,x,3%,x,x,0.32µM*
COc1cccc(NC(=O)c2ccc(CN3CCOCC3)cc2)c1,u,1%,-13%,22*,33,1%
O=C(NCCN1CCN(Cc2ccccc2)CC1)C1c2ccccc2C(=O)N2CCc3ccccc3C12 (stereo not drawn),0%,7%,0%,-4,-10,-31%
O=C(CN1CCCCC1)N/N=C/c1ccccc1Br,4%,-7%,-5%,9.1*,21,5%
O=C(COC(=O)Cn1cnc2ccccc21)Nc1cc2c(cc1Cl)C(=O)c1ccccc1C2=O,-13%,-20%,-5%,37*,50*,x
CC(OC(=O)c1ccc(S(=O)(=O)NCc2ccco2)cc1)C(=O)Nc1ccc(Cl)cn1 (stereo not drawn),6%,-2%,-2%,38*,68*,1%
COc1cccc(CCc2nnc(CCC(=O)NCCC3CCCCO3)o2)c1 (stereo not drawn),1%,3%,2%,18*,14,1%
Cc1oc2ccc(O)c(CN(C)Cc3ccccc3)c2c1C(=O)Nc1cccc(Cl)c1C,x,x,-5%,x,x,-15%
